Reference: the supplement of paper PMC12669032
A number with no mark means an inactive call.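 Rule for the calls: active = AUC reduced over 20% with Padj below 0.05 in at least 2 of 3 replicates; inactive = otherwise.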

The molecules below were run on Bacteroides uniformis (assay: growth AUC relative to DMSO control (median of replicates) (fraction); higher = more growth (less inhibition), active = hit call of the paper). Conditions: 20 µM; 24 h.
Procedure, shortened: (§1)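 Hourly OD600 readings over 24 h tracked anaerobic gut bacterial monocultures grown at 37 °C in mGAM from OD600 0.05 with 20 µM compound (1% DMSO). After the minimum OD was set to 0, area under the growth curve was normalised to the plate median of solvent-only wells, or to row and column medians on the industrial chemical plate. Values are medians of three biological replicates grown on separate days.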

Structure (SMILES) | growth AUC
Cc1cc(C2CC2)nc(Nc2ccccc2)n1 | 0.981
CCC(CC)Nc1c([N+](=O)[O-])cc(C)c(C)c1[N+](=O)[O-] | 0.954
CCCSC(=O)N(CCC)CCC | 1.02
C[C@@H](Oc1ccc(Cl)cc1Cl)C(=O)O | 0.965
CCOP(=S)(OCC)Oc1cc(-c2ccccc2)on1 | 0.955
O=C(O)c1cc(Cl)ccc1Cl | 1.03
OCC(O)CCl (stereo unspecified) | 1
Cc1ccc2nc3sc(=O)sc3nc2c1 | 1.04
CC(Cl)(Cl)C(=O)O | 1.02
CCNc1nc(NC(C)C(C)C)nc(SC)n1 (stereo unspecified) | 0.972
CCCCCCCC(=O)Oc1c(I)cc(C#N)cc1I | 0.88
COP(=S)(OC)Oc1cc(Cl)c(Br)cc1Cl | 1.01
C=CCN=C=S | 1.02
COC(=O)c1ccccc1S(=O)(=O)NC(=O)Nc1nc(C)cc(C)n1 | 1.02
CNC(=O)O/N=C(\SC)C(=O)N(C)C | 1.01
CC(Cc1ccc(C(C)(C)C)cc1)CN1CCCCC1 (stereo unspecified) | 1.02
CC1=NNC(=O)N(/N=C/c2cccnc2)C1 | 1.04
c1ccc(-c2ccccc2)cc1 | 1.01
CN1CSC(=S)N(C)C1 | 1.05
COC(=O)NC(=S)Nc1ccccc1NC(=S)NC(=O)OC | 0.988
C=CC1(C)OC(=O)N(c2cc(Cl)cc(Cl)c2)C1=O (stereo unspecified) | 0.99
ClC1=C(Cl)C2(Cl)C3C4C=CC(C4)C3C1(Cl)C2(Cl)Cl (stereo unspecified) | 1.01
CC(C)OP(=O)(OC(C)C)SCc1ccccc1 | 0.968

These molecules were tested on Bifidobacterium longum subsp. longum in the same assay as above. Conditions: 20 µM; 24 h.
Procedure, shortened: as §1

Structure (SMILES) | growth AUC
CCC(C)(c1ccc(O)cc1)c1ccc(O)cc1 | 1.02
C[n+]1ccc(-c2cc[n+](C)cc2)cc1.O.[Cl-].[Cl-] | 1.02
C=CCC1=C(C)C(OC(=O)C2C(C=C(C)C)C2(C)C)CC1=O (mixture of isomers) | 0.96
CCOP(=S)(OCC)SCS(=O)CC (stereo unspecified) | 1.03
CC1=C(C(=O)Nc2ccccc2)SCCO1 | 0.956
CC(C)Nc1nc(Cl)nc(NC(C)C)n1 | 1.07
CNC(=O)Oc1cc(C)cc(C(C)C)c1 | 1.19
C=CCN(CC=C)C(=O)C(Cl)Cl | 0.974
CCS(=O)Cc1ccccc1OC(=O)NC (stereo unspecified) | 0.966
CNC1=C(c2cccc(C(F)(F)F)c2)C(=O)C(c2ccccc2)O1 (stereo unspecified) | 0.888
CC/C(=N\OC/C=C/Cl)C1=C(O)CC(C2CCOCC2)CC1=O (stereo unspecified) | 1.37
CC(COc1ccc(Oc2ccccc2)cc1)Oc1ccccn1 (stereo unspecified) | 1.04
COCCOC(=O)C(C#N)(C(=O)c1ccccc1C(F)(F)F)c1ccc(C(C)(C)C)cc1 (stereo unspecified) | 1.01
O=c1oc2ccccc2c(O)c1C1CC(c2ccc(OCc3ccc(C(F)(F)F)cc3)cc2)Cc2ccccc21 (mixture of isomers) | 0.525 (active)
CN(C)C1CSSSC1.O=C(O)C(=O)O | 0.964
OC(c1ccc(Cl)cc1)(c1ccc(Cl)cc1)C(Cl)(Cl)Cl | 0.973
Cc1cc(C2CC2)nc(Nc2ccccc2)n1 | 1.04
CCC(CC)Nc1c([N+](=O)[O-])cc(C)c(C)c1[N+](=O)[O-] | 1
CCCSC(=O)N(CCC)CCC | 1.04
C[C@@H](Oc1ccc(Cl)cc1Cl)C(=O)O | 0.982
CCOP(=S)(OCC)Oc1cc(-c2ccccc2)on1 | 1.06
O=C(O)c1cc(Cl)ccc1Cl | 1.17
OCC(O)CCl (stereo unspecified) | 0.965
Cc1ccc2nc3sc(=O)sc3nc2c1 | 1.07
CC(Cl)(Cl)C(=O)O | 0.983
CCNc1nc(NC(C)C(C)C)nc(SC)n1 (stereo unspecified) | 0.965
CCCCCCCC(=O)Oc1c(I)cc(C#N)cc1I | 1.03
COP(=S)(OC)Oc1cc(Cl)c(Br)cc1Cl | 0.971
